Here are results for twelve molecules from PubChem BioAssay (NCATS).

For one assay, the system named is TAB165. In words: qHTS profiling for inhibitors of Plasmodium falciparum proliferation (AID 504749). Further: nearly all actives have a fitted effect of over 60% in size. The conditions noted are these: P. falciparum in erythrocytes, SYBR Green DNA, 72 h; series mostly up to 28.7 µM. In a few lines: (§1)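 Readout was DNA-dye fluorescence from lysed cultures, ex 485/em 535 nm. Parasitized red cells had grown 72 h with compound; data scaled between 0.29 uM artemisinin and DMSO wells and corrected using vehicle-only plates.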
In general terms: In qHTS, concentration-response curves come from the screen itself.

The test system of a further assay is W2. Described as above. The conditions noted are these: P. falciparum in erythrocytes, SYBR Green DNA, 72 h; series mostly up to 28.7 µM. Summed up:
as §1

For the next assay, the system named is KB-3-1. In words: Cytotoxic Profiling of Annotated Libraries Using Quantitative High-Throughput Screening (AID 1296008). Further: nearly all actives have a fitted effect of over 60% in size. On max response: on the % scale 0 is the no-effect control and ±100 the full control effect. The following applies: Five cell lines viability, CellTiter-Glo ATP luminescence, 48-72 h; max response: stronger effect = lower value. In a few lines:
(§2)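 Cells exposed to compounds for 48 or 72 hr at 37 degrees Celsius. Viability read as ATP-coupled luminescence with CellTiter-Glo after 10 min at room temperature.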

The next assay concerns MKL-1. In words: qHTS assay to identify novel small-molecules to repurpose for Merkel cell carcinoma treatment (AID 1296009). Further: nearly all actives have a fitted effect of over 60% in size. The following applies: MCC and control cell lines, CellTiter-Glo viability, 72 h; series mostly up to 46 µM. Summed up: (§3)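 Cells were incubated with compound for 72 hr at 37 degree celsius before CellTiter-Glo addition. Luminescence was normalized with no-cell wells as full cytotoxicity and DMSO as baseline.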

The test system of a further assay is WaGa. Described as above. The following applies: MCC and control cell lines, CellTiter-Glo viability, 72 h; series mostly up to 46 µM. Summed up: as §3
(In general: In ATP-based viability assays light output follows the ATP content of the culture.)

The test system of assay [1] is HaCat. Briefly: Cytotoxic Profiling of Annotated Libraries Using Quantitative High-Throughput Screening (AID 1296008). Further: nearly all actives have a fitted effect of over 60% in size. On max response: on the % scale 0 is the no-effect control and ±100 the full control effect. The following applies: Five cell lines viability, CellTiter-Glo ATP luminescence, 48-72 h; max response: stronger effect = lower value. Summed up: as §2
Another assay concerns NIH3T3. Described as above. The conditions noted are these: Five cell lines viability, CellTiter-Glo ATP luminescence, 48-72 h; max response: stronger effect = lower value. In a few lines:
as §2

A further assay deals with MCC-13. In words: qHTS assay to identify novel small-molecules to repurpose for Merkel cell carcinoma treatment (AID 1296009). Further: nearly all actives have a fitted effect of over 60% in size. The conditions noted are these: MCC and control cell lines, CellTiter-Glo viability, 72 h; series mostly up to 46 µM. In a few lines: as §3
The next assay relates to MCC-26. The assay is described as above. The following applies: MCC and control cell lines, CellTiter-Glo viability, 72 h; series mostly up to 46 µM. In a few lines:
as §3

Another assay concerns UISO. The assay is described as above. The following applies: MCC and control cell lines, CellTiter-Glo viability, 72 h; series mostly up to 46 µM. Summed up:
as §3

The subject of a further assay is C33A. In words: Primary qHTS to identify gynecologic anti-cancer compounds using libraries of approved drugs and bioactive compounds (AID 1345084). Further: nearly all actives have a fitted effect of over 55% in size. The conditions noted are these: Gynecologic cancer cell panel viability, ATPlite luminescence, 48 h; series mostly up to 57.5 µM. In a few lines: (§4)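 Cells, 1,000 per well, were allowed to settle for 16 h at 37 C before compound addition. Five concentrations were tested for 48 h, and viability was read by ATPlite luminescence after 15 min at room temperature.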

Another assay concerns CAOV3. The assay is described as above. The conditions noted are these: Gynecologic cancer cell panel viability, ATPlite luminescence, 48 h; series mostly up to 57.5 µM. In a few lines: as §4
A further assay relates to CASKI. The description is as above. The following applies: Gynecologic cancer cell panel viability, ATPlite luminescence, 48 h; series mostly up to 57.5 µM. In a few lines: as §4
The next assay concerns Es-2. The description is as above. The conditions noted are these: Gynecologic cancer cell panel viability, ATPlite luminescence, 48 h; series mostly up to 57.5 µM. In a few lines:
as §4

Another assay has as its system CRL-7250. In words: Cytotoxic Profiling of Annotated Libraries Using Quantitative High-Throughput Screening (AID 1296008). Further: nearly all actives have a fitted effect of over 60% in size. On max response: on the % scale 0 is the no-effect control and ±100 the full control effect. The conditions noted are these: Five cell lines viability, CellTiter-Glo ATP luminescence, 48-72 h; max response: stronger effect = lower value. Summed up: as §2
For the next assay, the system named is HEK293. Described as above. The following applies: Five cell lines viability, CellTiter-Glo ATP luminescence, 48-72 h; max response: stronger effect = lower value. In a few lines:
as §2

A further assay deals with MKL-2. In words: qHTS assay to identify novel small-molecules to repurpose for Merkel cell carcinoma treatment (AID 1296009). Further: nearly all actives have a fitted effect of over 60% in size. The conditions noted are these: MCC and control cell lines, CellTiter-Glo viability, 72 h; series mostly up to 46 µM. Summed up:
as §3

For assay [2], the system named is HACAT. Described as above. The following applies: MCC and control cell lines, CellTiter-Glo viability, 72 h; at 44.8 µM (top of the series) unless noted. In a few lines:
as §3

“And” between values parts separate entries of the source, which are not always exact repeats. Equal entries are not always repeated. Results filed as inconclusive are left out. More than one record can exist for a structure, and the calls need not agree. The source made the active and inactive calls. The call rests on the fitted dose curve; in most records, active means well fitted curve in the direction sought with a large enough effect; inconclusive means small, poorly fitted or top-dose-only effect, or another doubt; inactive means no such curve, though single readings can be large; an effect the other way counts as inactive or inconclusive.
Potency means the concentration at half of the fitted maximal effect.

In the case of `CN(C)CCCN1c2ccccc2Sc2ccc(Cl)cc21`, the Potency with TAB165 is 8.91 µM (active); in the assay with W2, 1.07 µM (active); in the assay on MKL-1 it was 23.7 µM (active); in the assay with WaGa, 26.6 µM (active). Further, in the assay with KB-3-1, the max response was -6.48% (inactive).

Turning to `CC1=C(/C=C/C(C)=C/C=C/C(C)=C/C(=O)O)C(C)(C)CCC1`, the Potency result in the assay on TAB165, in the assay with W2, with MCC-13, with MCC-26, in the assay with UISO and in the assay with C33A was “inactive” in each case. Further, the Potency result with CAOV3, with CASKI and in the assay on Es-2 was “inactive” throughout. The max response in the assay with HaCat [1] is -3.44% (inactive); in the assay on KB-3-1 it was -14.5% (inactive); with NIH3T3, -0.598% (inactive).

Turning to `CC[C@H]1CN2CCc3cc(OC)c(OC)cc3[C@@H]2C[C@@H]1C[C@H]1NCCc2cc(OC)c(OC)cc21`, the Potency is 355 nM (active) in the assay with CASKI and 447 nM (active) in the assay with Es-2.

As for `CCN(CC)CCSC(=O)C(c1ccccc1)c1ccccc1`, the Potency result in the assay on TAB165, with MCC-13, with MCC-26, in the assay on MKL-1, in the assay on UISO and in the assay on C33A was “inactive” throughout. Also, the Potency result in the assay on CAOV3, in the assay with CASKI and in the assay with Es-2 was “inactive” throughout. For the same molecule, the max response was -12.1% (inactive) with CRL-7250; -3.95% (inactive) with HaCat [1]; 12.2% (inactive) and -4.64% (inactive) with KB-3-1; -1.72% (inactive) with NIH3T3.

For the molecule `CCN(CC)CCCC(C)Nc1c2ccc(Cl)cc2nc2ccc(OC)cc12` (centres undefined), the Potency was 16.8 µM (active) in the assay on CRL-7250; 7.5 µM (active) and 3.17 µM (active) in the assay on HEK293; 23.7 µM (active) in the assay on MCC-13; 15 µM (active) in the assay with MKL-1; 3.35 µM (active) with MKL-2; 26.6 µM (active) in the assay with WaGa. In addition, the Potency in the assay on C33A was 12.6 µM (active) and inactive; with CAOV3, 3.98 µM (active). Moreover, the max response in the assay on KB-3-1 was -7.27% (inactive). Besides, the Potency result in the assay with Es-2 was “inactive”.

With `C=Cc1c(C)c2cc3[nH]c(cc4nc(cc5nc(cc1[nH]2)C(C)=C5CCC(=O)O)C(CCC(=O)O)=C4C)c(C)c3C=C`, the Potency result in the assay on TAB165, in the assay on W2, in the assay on MCC-13, in the assay with MCC-26, with MKL-1 and in the assay with MKL-2 was “inactive” in each case. Besides, the Potency entry in the assay with UISO, with WaGa, in the assay with C33A, in the assay on CAOV3, in the assay with CASKI and in the assay on Es-2 was “inactive” in each case. Moreover, the max response in the assay with HEK293 was -10.7% (inactive); in the assay with KB-3-1, -3.43% (inactive); in the assay on NIH3T3, -14.7% (inactive). The result in the assay with HaCat [1] and in the assay on HACAT [2] was inactive.

Regarding `Cc1c(O)cccc1C(=O)N[C@@H](CSc1ccccc1)[C@H](O)CN1C[C@H]2CCCC[C@H]2C[C@H]1C(=O)NC(C)(C)C`, the Potency with TAB165 was 10 µM (active); in the assay on W2 it was 8.49 µM (active). For the same molecule, the Potency entry in the assay on MCC-26, in the assay with CAOV3, with CASKI and in the assay with Es-2 was “inactive” in each case.

For the molecule `CN(C)CCOC(C)(c1ccccc1)c1ccccn1` (centres undefined), the Potency result in the assay with MCC-13, in the assay with MKL-1, with MKL-2, in the assay with UISO, in the assay with WaGa and in the assay with C33A was “inactive” throughout. Moreover, the Potency entry with CAOV3, in the assay with CASKI and in the assay on Es-2 was “inactive” throughout.

As to `CNCC(O)c1ccc(O)c(O)c1` (centres undefined), the max response in the assay on HaCat [1] is -0.0091% (inactive); with NIH3T3, -1.98% (inactive). Moreover, the Potency in the assay on MKL-1 was 16.8 µM (active); in the assay with MKL-2 it was 13.3 µM (active); with UISO it was 16.8 µM (active).

On to `CNCCC(Oc1ccc(C(F)(F)F)cc1)c1ccccc1` (centres undefined), for which the Potency in the assay with TAB165 is 11.2 µM (active); in the assay with W2 it was 3.79 µM (active); in the assay on MKL-1, 26.6 µM (active); with WaGa, 21.1 µM (active). Also, in the assay with KB-3-1, the max response is 2.04% (inactive).

`CC(CN(C)C)CN1c2ccccc2CCc2ccccc21` (centres undefined): the molecule was classed as inactive in the assay on CRL-7250. In addition, the max response in the assay on HaCat [1] was 2.23% (inactive); with KB-3-1, 4.48% (inactive); with NIH3T3 it was 4.54% (inactive). For the same molecule, the Potency entry in the assay with MCC-13, in the assay with MCC-26, with MKL-1, with UISO, in the assay on WaGa and in the assay with C33A was “inactive” each time. Moreover, the Potency result in the assay with Es-2 is “inactive”.

With `CCCCN(CCCC)CC(O)c1cc(Cl)cc2c1-c1ccc(Cl)cc1/C2=C/c1ccc(Cl)cc1` (centres undefined), the Potency in the assay on TAB165 is 0.0079 µM (active). Besides, the max response with HaCat [1] is -7.84% (inactive). Besides, the Potency entry in the assay on MCC-13, in the assay on MCC-26, with WaGa, with C33A, in the assay with CAOV3 and in the assay on CASKI was “inactive” throughout. Also, in the assay on Es-2, the Potency result was “inactive”.
